Assay outcomes as filed in PubChem BioAssay.
hcDAF-12 act: H. contortus DAF-12 nuclear receptor activators, primary screen, cell-based, luminescence, HEK293, lit1-tk-luc reporter. HEK293 hcDAF-12 lit1-tk-luc reporter; 0% DMSO, 100% Δ7-dafachronic acid. activation, % at 6.8 µM. 1.4% of 370,000 active. AID 652067, 2013;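 active = activation above the mean of all tested compounds plus 3 SD, cut at about 5.5% in these data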
DAX1 inh-1: DAX1 (NR0B1) inhibitors, primary screen, cell-based, HEK293, Gal4-DAX1, luciferase luminescence. inhibition, % at 6.75 µM. Nuclear receptor subfamily 0 group B member 1 (Homo sapiens), P51843. 0.99% of 340,000 active. HEK293 Gal4-DAX1 luciferase reporter. AID 504766, 2011;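 active = inhibition above the mean over all tested compounds plus 3 SD, cut at about 4.2% in these data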;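 also: inhibition shows as a rise in luminescence from relieved DAX1 repression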
Target sequence (P51843 207-470 limits assumed): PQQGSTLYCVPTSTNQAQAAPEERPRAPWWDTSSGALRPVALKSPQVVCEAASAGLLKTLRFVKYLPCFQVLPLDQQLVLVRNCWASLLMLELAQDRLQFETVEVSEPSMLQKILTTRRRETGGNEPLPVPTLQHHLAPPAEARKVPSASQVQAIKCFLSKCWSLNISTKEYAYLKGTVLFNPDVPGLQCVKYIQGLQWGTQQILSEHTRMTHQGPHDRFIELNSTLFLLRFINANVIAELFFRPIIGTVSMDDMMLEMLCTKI
hgDAF12 agonist: H. glycines DAF-12 receptor agonists, primary screen, cell-based, luminescence, HEK293, GAL4 fusion, UAS-luciferase. HEK293 GAL4-hgDAF12 UAS-luciferase reporter, agonist luminescence; normalized to butyrate control. AID 687014, 2013. activation, % at 6.8 µM. 1.8% of 370,000 active. Nuclear hormone receptor DAF-12 (Heterodera glycines), GAL4 fusion;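 active = activation above a cutoff set at the mean of all screened compounds plus 3 SD, cut at about 10% in these data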
DAX1 inh-2: DAX1 (NR0B1) inhibitors on StAR promoter, primary screen, cell-based, luminescence, SF-1 (NR5A1), full-length DAX-1. HEK293T StAR-luciferase reporter, SF-1/DAX-1 repression relief. inhibition, % at 6.8 µM. 1.1% of 370,000 active. AID 652010, 2013;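 active = inhibition above the mean over all tested compounds plus 3 SD, cut at about 3.6% in these data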;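 also: higher inhibition means more luminescence from relief of DAX-1 repression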
ssDAF12 agonist: S. stercoralis DAF-12 nuclear receptor activators, primary screen, cell-based, luminescence, HEK293, GRIP1 co-expression, lit1-tk-luc. Nuclear hormone receptor DAF-12 (Strongyloides stercoralis). HEK293 ssDAF-12/GRIP1 lit1-tk-luc reporter; % of 3 µM dafachronic acid response. activation, % at 6.8 µM. 1% of 370,000 active;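 active = activation above the mean over all tested compounds plus 3 SD, cut at about 0.9% in these data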
DAX1 conf: DAX1 (NR0B1) inhibitors relieving SF-1 repression, confirmation, cell-based, luminescence, HEK293T, full-length DAX-1, SF-1 activated StAR promoter; shares compounds with DAX1 inh-2; HEK293T StAR-promoter luciferase reporter, SF-1/DAX-1 repression; inhibition, % at 6.8 µM; 87% of 2,400 active; AID 652134, 2013;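 active = inhibition above the average of every tested compound plus 3 SD, cut at about 3.8% in these data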
SF1 AF2mut Luc: StAR reporter signal changes without DAX1, counter-screen for DAX1 inhibitor project, cell-based, luminescence, AF-2 mutant SF-1, transactivation | inhibition, % at 6.8 µM | shares compounds with DAX1 inh-2 | HEK293 StAR-luciferase, SF-1 AF2 mutant | 78% of 2,400 active;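 active = inhibition above the mean of all tested compounds plus 3 SD, cut at about 3% in these data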
Hits are given with their value; . = inactive; / = no result given; ! = not confirmed by another sample. Shown are actives, neighbours in structure and some others; about 4.1% of the full set was active somewhere.

SMILES | hcDAF-12 act | DAX1 inh-1 | hgDAF12 agonist | DAX1 inh-2 | ssDAF12 agonist | DAX1 conf | SF1 AF2mut Luc
CN1CCCC(OC(=O)c2ccc3c(c2)OCCO3)C1 (stereo unspecified) | . | . | . | 5.4 | . | 6.4 | 3.2
CC(=O)Oc1ccc2occ(-c3ccccc3)c2c1 | . | . | . | . | . | / | /
O=C(Nc1nc2cc3c(cc2s1)OCO3)C1CC1 | . | . | . | . | . | / | /
CCn1c2ccccc2c2cc(NC(=O)N3CCCCC3)ccc21 | . | . | . | 4.7 | . | 10 | 5.4
C=CCN1C(=O)[C@@H](CC(=O)NCCCN2CCCC2=O)[C@]2(C(=O)OCC)CCCCC/C=C/12 | . | / | . | . | . | / | /
O=C(CSc1ncnc2sccc12)NCc1ccc2c(c1)OCO2 | . | . | . | . | . | / | /
O=C(NN=C1CCC(=NNC(=O)c2ccccn2)CC1)c1ccccn1 | . | . | 17 | 5.7 | . | . | .
Cc1cccc(C#Cc2ccccc2)n1 | . | . | 10.9 | 4.9 | . | 7.3 | 4.9
CC(=O)C1(C(=O)NC2CCCC2)CC(c2ccccc2C(F)(F)F)=NO1 (stereo unspecified) | . | / | . | . | . | / | /
O=C1CC(c2ccccc2)CC2=C1C1(CCCC1)N=C(Nc1nc3ccccc3o1)N2 (stereo unspecified) | . | / | . | 4.5 | . | . | .
COc1ccc(CN2C(=O)CSCCC2(C)c2nnnn2-c2c(C)cccc2C)cc1 (stereo unspecified) | . | / | . | . | . | / | /
CCN(CCn1cccn1)C(=O)c1cc(COc2ccccc2SC)on1 | . | . | . | 4.6 | . | 7.1 | 5.4
COc1ccc(C(=O)Nc2cnccn2)cc1[N+](=O)[O-] | . | . | . | . | . | / | /
C=CCNC(=O)CN(C(=O)c1csc2ccc(Cl)cc12)c1cccc(Br)c1 | . | / | . | . | . | / | /
COc1ccccc1NC(=O)Nc1ccc2c(c1)nc(C)n2C | . | . | 13 | 6.0 | . | 17 | 9.7
Cc1coc(C)c1C(=O)Nc1ccc2ccccc2c1 | . | . | . | 7.4 | 0.9 | 6.0 | 3.8
CC(=O)c1ccc(-c2c(CCO)sc3ccccc23)cc1 | . | / | . | 5.7 | . | . | 3.0
CCN(CC)c1ccc(C2Nc3cccc4cccc(c34)N2)cc1 | . | . | . | . | . | / | /
COc1ccc(-c2nn(C)c(=O)[nH]2)cc1 | . | . | . | . | . | / | /
CCCN1CCN(CCCNC(=O)C(CC)n2nc(C)c3sc4ccccc4c3c2=O)CC1 (stereo unspecified) | . | . | . | 5.3 | . | . | 4.3
Cc1cc(C)cc(NC(=O)N2CCC(c3nc4ccc(Cl)cc4[nH]3)CC2)c1 | . | / | . | . | . | / | /
COc1ccc(C(CNC(=O)c2oc3ccc(OC)cc3c2C)N2CCCC2)cc1 (stereo unspecified) | . | . | . | 5.0 | . | 6.1 | 4.2
COC(=O)C(Cc1cnc[nH]1)NC(=O)C1CCC(=O)N1 (stereo unspecified) | . | . | . | . | . | / | /
CC(C)(C)c1csc(NC(=O)c2ccccc2O)n1 | . | . | . | . | . | / | /
O=C(Nc1ccc(Cl)cc1)C1=Cc2cc(Cl)ccc2OC1 | . | . | . | . | . | / | /
SMILES | hcDAF-12 act | DAX1 inh-1 | hgDAF12 agonist | DAX1 inh-2 | ssDAF12 agonist | DAX1 conf | SF1 AF2mut Luc
Cc1ccc(/C=N\NC(=O)c2ccc3c(c2)OCO3)o1 | . | . | . | 5.2 | . | . | 2.9
CCOC(=O)c1c(C)[nH]c(C(=O)OCc2ccccc2)c1C | . | . | 12 | 15 | 1.9 | 12 | 5.5
CC1(C)Cc2nc3scc(NC(=O)c4ccccc4)c3cc2CO1 | . | / | . | . | . | / | /
COc1ccc(C(=O)CC(=O)C(=O)Nc2cc(C)ccc2C)cc1 | . | . | . | . | . | / | /
CCOc1cc(/C=N/Nc2nc(Nc3ccccc3)nc(N3CCCCC3)n2)ccc1OCC(=O)O | . | . | . | . | . | / | /
CC(=O)N1CCc2cc(S(=O)(=O)NC3CCN(C(=O)OCc4ccccc4)CC3)ccc21 | . | / | . | . | . | / | /
Cc1ccc(-n2ncc3c(SCC(=O)NNC(=O)C(C)C)ncnc32)cc1 | . | . | . | . | . | / | /
COC(=O)C1CCN(C(=O)COC(=O)/C=C/c2ccc(O)c(OC)c2)CC1 | . | . | . | 8.5 | . | . | .
O=C(O)/C=C/c1cnn(-c2ccccc2)c1 | . | . | . | 5.0 | . | 7.3 | 3.5
COc1ccc(Cc2c(-c3ccc(C)cc3)nc3ccc(Cl)cn23)c(C)c1 | . | / | 13 | 5.7 | . | 6.5 | 4.9
O=C(O)c1c(-c2ccccc2)oc2ccc(O)cc12 | . | . | . | . | . | / | /
Cc1ccc(C)c(NC(=O)CN(C)C(=O)c2cc3ccccc3oc2=O)c1 | . | . | . | 5.9 | . | 6.8 | 5.6
O=C(COc1ccccc1Br)NC(=O)NC1CCCC1 | . | . | . | 4.9 | . | 7.3 | 4.3
CC(=O)Oc1ccc2cc(-c3ccccc3)c(=O)oc2c1 | . | . | . | . | . | / | /
N#Cc1ccc(Cn2nnc(-c3ccc(N4CCOCC4)cc3)n2)cc1 | . | / | . | . | . | / | /
COc1ccc(/C=N/NC(=O)c2ccc3c(c2)OCO3)cc1 | . | . | . | . | . | / | /
O=C(NCCc1ccc(Cl)cc1)c1ccc2nccnc2c1 | . | . | . | 5.4 | . | 8.2 | 7.9
Cc1ccc(O)c(N=Nc2ccccc2)n1 | . | . | 12 | 5.6 | . | 10 | 6.5
Cc1ccc(NC(=S)NNC(=O)CSc2nnc(SCc3cccc4ccccc34)s2)cc1 | . | / | . | . | . | / | /
Cc1ccnc(NC(=O)CNC(=O)COc2ccccc2)c1 | . | . | . | 7.6 | 0.9 | 7.2 | 4.0
CC1(C(=O)Nc2cccc3ccccc23)CCN1C(=O)Cc1ccccc1Cl (stereo unspecified) | . | / | . | . | . | / | /
